The source of these data is PubChem BioAssay AID2501 (Southern Research Specialized Biocontainment Screening …, 2010).

In all, about 2,200 compounds went through this assay and about 1,200 (55%) were called active. So high a share suggests a set chosen from earlier hits. Some of the results follow. Values without a mark were called inactive. The limit is not given here; nearly all actives have IC50 up to about 92 µM.

The assay is described as follows: counter assay for TAg ATPase ADP read-out – biochemical, ADP-Hunter, fluorescence, counter-screen (AID 2501).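 Also: purified T antigen ATPase.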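 As to inhibition: 0% = enzyme with vehicle and 100% = reference inhibitor wells; higher means more inhibition.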 The note with it: series mostly up to 100 µM; inhibition: at the top concentration.
On to `O=C(c1ccc2ccccc2c1)N1CCN(c2ccc(O)cc2)CC1`, for which the IC50 is 4.79 µM (active). Take `Cc1nc2ccccc2c(=O)n1/N=C/c1cn(-c2ccccc2)nc1-c1cccs1`: the “inhibition” value was -4.96%. For `O=C(CSc1cccc2cccnc12)N/N=C/c1ccc(O)cc1`, the IC50 was 4.35 µM (active). On the same count and under the same terms, in the case of `CCN=c1scc(C)n1/N=C/c1cc(Br)c(O)c(OC)c1` it was 14.6 µM (active). On to `O=C(O)CCC(=O)Nc1ccc(SSc2ccc(NC(=O)CCC(=O)O)cc2)cc1`, for which the “inhibition” value was -10.5%. For `COc1ccc(-c2nnc(SC(C)C(=O)Nc3c(C)n(C)n(-c4ccccc4)c3=O)o2)cc1` (stereo unspecified), the “inhibition” value is 3.49%. Turning to `COc1ccc(NC2CCCN(C(=O)c3c(C)noc3C)C2)cc1` (stereo unspecified), the half-maximal inhibitory concentration (IC50) was 6.38 µM (active). Regarding `CN(C)c1ccc(N2CC(C)(C)C2=O)cc1`, the half-inhibitory concentration (IC50) is 3.63 µM (active).

On to `O=[N+]([O-])c1c(NCCO)cc(Sc2nc3ccccc3s2)c2nonc12`, for which the “inhibition” value was -15.8%. Take `CN1c2ccc(C=O)c3c(C=O)ccc(c23)N(C)C1(C)C`: the half-inhibitory concentration (IC50) was 17.5 µM (active). Turning to `Cc1nn(CC(=O)Nc2ccc(N(C)C)cc2)c(C)c1[N+](=O)[O-]`, the half-inhibitory concentration (IC50) was 5.17 µM (active).

In the case of `Oc1ccc(/C=N/NC(=S)NCC2CCCO2)cc1` (stereo unspecified), the half-inhibitory concentration (IC50) is 2.58 µM (active).

For the compound `COc1ccc(NC2CCCN(C(=O)c3ccncc3)C2)cc1` (stereo unspecified), the IC50 was 12 µM (active).

`CC(C)CC(NC(=O)C1CCC(=O)N1C(=O)OCc1ccccc1)C(=O)NC(Cc1ccccc1)C(N)=O` (stereo unspecified): the “inhibition” value is -23%. On the same count and under the same terms, in the case of `O=C(O)c1cc(N/N=C/c2cccc3ccccc23)ccc1Cl` it was 23.8%. Regarding `O/N=C(\c1ccc2c(c1)OCCO2)C1CCCCC1`, the “inhibition” value is -5.27%. On to `COC/C=C/C1=CC2=CC(=O)C(C)(OC(=O)CCC(=O)OC)C(=O)C2=CO1` (stereo unspecified), for which the “inhibition” value is 2.78%. Regarding `CCOc1cc(/C=N/NC(=O)CSc2cccc3cccnc23)ccc1O`, the IC50 is 3.48 µM (active). `Cc1ccc(N(C=NC#N)CC(=O)N2CCN(c3ccccc3)CC2)cc1`: the “inhibition” value is -3.12%. On the same count and under the same terms, in the case of `CN(C(=O)COC(=O)CNC(=O)CNC(=O)c1ccc(Cl)cc1Cl)c1ccccc1` it was 16.9%. For `Cn1c(CCN2CCCCCC2)nc2cc(NC(=O)Nc3ccccc3)ccc21`, the “inhibition” value was -5.15%. For the compound `CC1(c2ccccc2)NC(=O)N(CC(=O)Nc2ccc(S(=O)(=O)Nc3ncccn3)cc2)C1=O` (stereo unspecified), the “inhibition” value was -9.03%. With `COc1cc(/C=N/Nc2ccnc(=O)[nH]2)ccc1O`, the 50% inhibitory concentration (IC50) was 5.01 µM (active). For `CN(C)C(=O)c1c(-c2ccccc2)oc2ccc(O)cc12`, the IC50 is 17.2 µM (active). Take `C=CCNc1nnc(SC2CC(=O)N(c3ccc(OC)cc3)C2=O)s1` (stereo unspecified): the IC50 is 11.2 µM (active).

For `O/N=C/c1ccc2ccccc2c1`, the “inhibition” value is 21.4%. For `C=CCSC1=NC(=O)/C(=C/c2cccs2)S1`, the “inhibition” value was -34%.

As to `O=C(COc1ccc2c(-c3ccccc3)cc(=O)oc2c1)N[C@@H](Cc1c[nH]c2ccc(O)cc12)C(=O)O`, the 50% inhibitory concentration (IC50) was 31.3 µM (active). Take `CN(C)c1ccc(NC(=O)CN2C(=O)CC(c3ccccc3)=Nc3ccccc32)cc1`: the half-maximal inhibitory concentration (IC50) was 5.09 µM (active). Take `O=C(O)c1cc(-c2ccco2)nc2ccc(Br)cc12`: the “inhibition” value is 13.5%. In the case of `COc1cccc2c(N/N=C/c3ccc(O)c(O)c3)cc(C)nc12`, the 50% inhibitory concentration (IC50) is 10.2 µM (active). Same read-out and setting: with `O=C(N/N=C/c1ccc(OC(=O)c2ccco2)cc1)c1ccc[n+]([O-])c1` the figure was 41.7 µM (active); with `CCCc1cc(=O)[nH]c(Nc2ccc(O)cc2)n1`, 3.17 µM (active). Take `COCCNC(=S)N/N=C(\C)c1ccc(O)cc1`: the half-inhibitory concentration (IC50) was 3.77 µM (active). Turning to `O=C(Nc1nc(-c2ccco2)c(-c2ccco2)s1)c1cnccn1`, the “inhibition” value was 21.5%. The same measure, in the same setting: with `C/C(=N\NC(=O)CCC(=O)Nc1ccc(C)c(C)c1)c1cccs1` the figure was -20.1%.

In the case of `COc1ccc(OC)c(-c2c3cc(O)c(=O)cc-3oc3cc(O)c(O)cc23)c1`, the “inhibition” value is -162%.

On to `COc1cc(/C=N/NS(=O)(=O)c2ccc(C)c([N+](=O)[O-])c2)ccc1O`, for which the half-maximal inhibitory concentration (IC50) was 8.36 µM (active). With `O=C(NC(=O)c1cnccc1C(F)(F)F)Nc1ccccc1`, the “inhibition” value was -24.9%. Consider `CCCCC(=O)OCC(=O)c1[nH]c(C)c(C(=O)OCC)c1C`, for which the “inhibition” value was -18.3%. As for `O=c1[nH]c(/C=C\c2ccc(O)c(O)c2)nc(O)c1[N+](=O)[O-]`, the IC50 was 5.5 µM (active).

As to `O=C(O)c1ccccc1C(=O)NC1=NN(c2ccccc2)CC1`, the 50% inhibitory concentration (IC50) is 12.1 µM (active). For `CC(C)C(=O)Nc1ccc(O)c(-c2csc(N)n2)c1`, the IC50 is 10.3 µM (active). The same measure, in the same setting: in the case of `COc1ccc(CC(=O)N/N=C(\C)CC(=O)Nc2ccc(N(C)C)cc2)cc1OC` it was 3.9 µM (active). Turning to `Cc1cccc(-c2ncc(CN3CCCC(CO)(Cc4ccccc4C)C3)cn2)c1` (stereo unspecified), the “inhibition” value was 10.8%.

As to `C/C=C/c1cc(CN2CCN(c3ccc(OC)cc3)CC2)c(O)c(OC)c1`, the IC50 was 32.1 µM (active). On to `O=C(C1=C[C@H](C2CCCCC2)C[C@H](OCCCCO)O1)N1CCN(Cc2ccc3c(c2)OCO3)CC1`, for which the “inhibition” value was -36%. Still for that read-out and setting: in the case of `COc1cccc(N2CC(=O)Nc3c(oc4nc(-c5ccccc5)cc(C)c34)C2=O)c1` it was -11.9%. On to `Cc1cc(C)cc(-n2nnc(C(=O)NCc3ccccc3)c2N)c1`, for which the “inhibition” value is -17.4%. As to `CCN(CC)c1ccc(NC(=O)CSc2nnc3nc(C)cc(C)n23)cc1`, the half-maximal inhibitory concentration (IC50) was 2.92 µM (active).

Turning to `COc1ccc(C(=O)N/N=C/c2ccc(OC)c(CN3CCc4cc(OC)c(OC)cc4C3C)c2)cc1` (stereo unspecified), the “inhibition” value was 7.43%.

Take `COC1=CC(=O)C(O)=C(CCCCCCC/C=C/CCCCCCCC2=C(O)C(=O)C=C(OC)C2=O)C1=O`: the “inhibition” value was -44.9%. Take `O=C(O)COc1ccccc1C(Nc1cccnc1)c1cc(Cl)c2cccnc2c1O` (stereo unspecified): the “inhibition” value is 17%. Still for that read-out and setting: with `COc1ccc(N2C(=S)NC3c4cc(Cl)ccc4OC2(C)C3C(=O)N(C)C)cc1` (stereo unspecified) the figure was 12.2% [at 50 µM]. In the case of `CCOc1cc(C(c2c(C)[nH][nH]c2=O)c2c(C)[nH][nH]c2=O)ccc1OC(=O)c1cccc([N+](=O)[O-])c1`, the IC50 is 28.9 µM (active).

Consider `COc1ccc(N2CSC3=C(C#N)C(c4cc(OC)ccc4OC)CC(=O)N3C2)c(OC)c1` (stereo unspecified), for which the half-maximal inhibitory concentration (IC50) is 9.09 µM (active). As for `Oc1ccc(/C=N/Nc2cc(N3CCOCC3)nc(N3CCOCC3)n2)cc1O`, the half-inhibitory concentration (IC50) was 4.67 µM (active).

In the case of `Cc1ccc(NC(=O)COc2ccc(/C(N)=N/O)cc2)cc1C`, the half-inhibitory concentration (IC50) is 29.6 µM (active).

As to `Nc1ccc(OCCCc2c(N)nc(N)nc2N)cc1`, the IC50 was 6.58 µM (active). As to `CC(C)n1c(=S)[nH]c2c1c(=O)[nH]c(=O)n2C`, the IC50 was 92 µM (active). In the case of `Cc1c(-c2ccccc2)oc2c(C(=O)OCC(=O)Nc3ccc(C(N)=O)cc3)cccc2c1=O`, the “inhibition” value was -31.3%.
